The results in this text go back to article PMC11006913.

Residue numbers refer to the chain shown, from its start.

What all share (assay): PBM; 200 nM protein, PBS
Holding throughout (conditions): dsDNA, one strand shown

Experiment [1] has as its target T1, SIX6 (Homo sapiens, UniProt O95475 114-200, L167I).
T1 sequence: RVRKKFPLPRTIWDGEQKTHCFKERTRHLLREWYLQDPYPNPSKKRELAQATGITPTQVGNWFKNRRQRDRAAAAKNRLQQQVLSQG

For experiment [2], the target named is T2, SIX6 (Homo sapiens, UniProt O95475 114-200, L143V).
T2 sequence: T1 sequence with L30V, I54L

Experiment [3] addresses T3, SIX6 (Homo sapiens, UniProt O95475 114-200, H141N).
T3 sequence: T1 sequence with H28N, I54L

The target of experiment [4] is T4, SIX6 (Homo sapiens, UniProt O95475 114-200, T165P).
T4 sequence: T1 sequence with T52P, I54L

Experiment [5] deals with T5, SIX6 (Homo sapiens, UniProt O95475 114-200, L167M).
T5 sequence: T1 sequence with I54M

In experiment [6] the target is T6, SIX6 (Homo sapiens, UniProt O95475 114-200, L143M).
T6 sequence: T1 sequence with L30M, I54L

Experiment [7] deals with T7, SIX6 (Homo sapiens, UniProt O95475 114-200, L143I).
T7 sequence: T1 sequence with L30I, I54L

Experiment [8] has as its target T8, SIX6 (Homo sapiens, UniProt O95475 114-200, T165G).
T8 sequence: T1 sequence with T52G, I54L

Experiment [9] concerns the target T9, SIX6 (Homo sapiens, UniProt O95475 114-200, T139Q).
T9 sequence: T1 sequence with T26Q, I54L

Experiment [10] concerns the target T10, SIX6 (Homo sapiens, UniProt O95475 114-200, T165A).
T10 sequence: T1 sequence with T52A, I54L

The target in experiment [11] is T11, SIX6 (Homo sapiens, UniProt O95475 114-200, L167V).
T11 sequence: T1 sequence with I54V

The target of experiment [12] is T12, SIX6 (Homo sapiens, UniProt O95475 114-200).
T12 sequence: T1 sequence with I54L

Experiment [13] addresses T13, SIX6 (Homo sapiens, UniProt O95475 114-200, T165I).
T13 sequence: T1 sequence with T52I, I54L

Turning to ATCGATAC, the binding signal in [1] was 11.2 upbm affinity estimate (log intensity, higher = more binding, comparable within an allelic series); in [2], 10.5 upbm affinity estimate (log intensity, higher = more binding, comparable within an allelic series); in experiment [3] it was 11.2 upbm affinity estimate (log intensity, higher = more binding, comparable within an allelic series); in experiment [4], 9.79 upbm affinity estimate (log intensity, higher = more binding, comparable within an allelic series); in experiment [5] it was 10.6 upbm affinity estimate (log intensity, higher = more binding, comparable within an allelic series); in experiment [6], 10.9 upbm affinity estimate (log intensity, higher = more binding, comparable within an allelic series). Besides, the binding signal in experiment [7] is 10.3 upbm affinity estimate (log intensity, higher = more binding, comparable within an allelic series); in experiment [8], 11.2 upbm affinity estimate (log intensity, higher = more binding, comparable within an allelic series); in [9] it was 11.3 upbm affinity estimate (log intensity, higher = more binding, comparable within an allelic series); in [10] it was 11.1 upbm affinity estimate (log intensity, higher = more binding, comparable within an allelic series); in experiment [11], 11 upbm affinity estimate (log intensity, higher = more binding, comparable within an allelic series); in experiment [12], 11 upbm affinity estimate (log intensity, higher = more binding, comparable within an allelic series). Moreover, in experiment [13], the binding signal is 11 upbm affinity estimate (log intensity, higher = more binding, comparable within an allelic series).

For the sequence ATGTATCG, the binding signal in experiment [1] is 11 upbm affinity estimate (log intensity, higher = more binding, comparable within an allelic series); in experiment [2], 10.3 upbm affinity estimate (log intensity, higher = more binding, comparable within an allelic series); in experiment [3], 11 upbm affinity estimate (log intensity, higher = more binding, comparable within an allelic series); in experiment [4], 10 upbm affinity estimate (log intensity, higher = more binding, comparable within an allelic series); in [5], 10.6 upbm affinity estimate (log intensity, higher = more binding, comparable within an allelic series); in [6], 10.8 upbm affinity estimate (log intensity, higher = more binding, comparable within an allelic series). In addition, the binding signal in experiment [7] is 10.4 upbm affinity estimate (log intensity, higher = more binding, comparable within an allelic series); in experiment [8] it was 11 upbm affinity estimate (log intensity, higher = more binding, comparable within an allelic series); in experiment [9] it was 11.1 upbm affinity estimate (log intensity, higher = more binding, comparable within an allelic series); in experiment [10] it was 11 upbm affinity estimate (log intensity, higher = more binding, comparable within an allelic series); in experiment [11], 10.7 upbm affinity estimate (log intensity, higher = more binding, comparable within an allelic series); in experiment [12], 10.9 upbm affinity estimate (log intensity, higher = more binding, comparable within an allelic series). The binding signal in experiment [13] is 10.8 upbm affinity estimate (log intensity, higher = more binding, comparable within an allelic series).

Regarding ATGACACC, the binding signal in [1] was 10.7 upbm affinity estimate (log intensity, higher = more binding, comparable within an allelic series); in [2], 10.2 upbm affinity estimate (log intensity, higher = more binding, comparable within an allelic series); in experiment [3], 11.1 upbm affinity estimate (log intensity, higher = more binding, comparable within an allelic series); in experiment [4], 9.61 upbm affinity estimate (log intensity, higher = more binding, comparable within an allelic series); in experiment [5], 10.1 upbm affinity estimate (log intensity, higher = more binding, comparable within an allelic series); in experiment [6] it was 10.7 upbm affinity estimate (log intensity, higher = more binding, comparable within an allelic series). Further, the binding signal in [7] was 10.4 upbm affinity estimate (log intensity, higher = more binding, comparable within an allelic series); in [8], 11.4 upbm affinity estimate (log intensity, higher = more binding, comparable within an allelic series); in experiment [9], 11.3 upbm affinity estimate (log intensity, higher = more binding, comparable within an allelic series); in [10], 11.4 upbm affinity estimate (log intensity, higher = more binding, comparable within an allelic series); in experiment [11] it was 10.5 upbm affinity estimate (log intensity, higher = more binding, comparable within an allelic series); in experiment [12], 10.9 upbm affinity estimate (log intensity, higher = more binding, comparable within an allelic series). Further, the binding signal in experiment [13] is 10.9 upbm affinity estimate (log intensity, higher = more binding, comparable within an allelic series).

Turning to ATACGATA, the binding signal is 11.1 upbm affinity estimate (log intensity, higher = more binding, comparable within an allelic series) in experiment [1]; 10.4 upbm affinity estimate (log intensity, higher = more binding, comparable within an allelic series) in [2]; 11 upbm affinity estimate (log intensity, higher = more binding, comparable within an allelic series) in experiment [3]; 9.94 upbm affinity estimate (log intensity, higher = more binding, comparable within an allelic series) in [4]; 10.6 upbm affinity estimate (log intensity, higher = more binding, comparable within an allelic series) in experiment [5]; 10.9 upbm affinity estimate (log intensity, higher = more binding, comparable within an allelic series) in experiment [6]. Further, the binding signal in [7] is 10.4 upbm affinity estimate (log intensity, higher = more binding, comparable within an allelic series); in [8], 11.2 upbm affinity estimate (log intensity, higher = more binding, comparable within an allelic series); in experiment [9], 11.2 upbm affinity estimate (log intensity, higher = more binding, comparable within an allelic series); in [10] it was 11 upbm affinity estimate (log intensity, higher = more binding, comparable within an allelic series); in experiment [11], 10.9 upbm affinity estimate (log intensity, higher = more binding, comparable within an allelic series); in experiment [12] it was 10.9 upbm affinity estimate (log intensity, higher = more binding, comparable within an allelic series). In experiment [13], the binding signal was 10.8 upbm affinity estimate (log intensity, higher = more binding, comparable within an allelic series).

Turning to CTGATACC, the binding signal was 11.3 upbm affinity estimate (log intensity, higher = more binding, comparable within an allelic series) in experiment [1]; 10.4 upbm affinity estimate (log intensity, higher = more binding, comparable within an allelic series) in [2]; 11.3 upbm affinity estimate (log intensity, higher = more binding, comparable within an allelic series) in experiment [3]; 9.63 upbm affinity estimate (log intensity, higher = more binding, comparable within an allelic series) in experiment [4]; 10.6 upbm affinity estimate (log intensity, higher = more binding, comparable within an allelic series) in experiment [5]; 11 upbm affinity estimate (log intensity, higher = more binding, comparable within an allelic series) in experiment [6]. The binding signal was 10.4 upbm affinity estimate (log intensity, higher = more binding, comparable within an allelic series) in experiment [7]; 11.4 upbm affinity estimate (log intensity, higher = more binding, comparable within an allelic series) in [8]; 11.4 upbm affinity estimate (log intensity, higher = more binding, comparable within an allelic series) in experiment [9]; 11.4 upbm affinity estimate (log intensity, higher = more binding, comparable within an allelic series) in experiment [10]; 11 upbm affinity estimate (log intensity, higher = more binding, comparable within an allelic series) in experiment [11]; 11.1 upbm affinity estimate (log intensity, higher = more binding, comparable within an allelic series) in experiment [12]. Also, the binding signal in experiment [13] is 11.1 upbm affinity estimate (log intensity, higher = more binding, comparable within an allelic series).
